Measurements taken from PubChem BioAssay.
Activity calls are given as the source filed them.

What was measured:
[1] = system: Plasmodium falciparum Sir2 (PF13_0152, Sir2A); experiment: Plasmodium falciparum Sir2A binding compounds – biochemical, small-molecule microarray, 635 nm fluorescence, primary screen (AID 1098); details: fluorescence 635 nm, higher = more signal;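 note: score merges spot fluorescence intensity with its signal-to-noise ratio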
[2] = probe aDKK1 binding to arrayed compounds – biochemical, biotinylated probe, 635/667 nm fluorescence, primary screen (AID 1099); details: small-molecule microarray, higher = more signal;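 note: score merges 667nm spot fluorescence with signal to noise across triplicate slides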
[3] = probe aCHRDL2 binding to arrayed compounds – biochemical, biotinylated probe, 635/667 nm fluorescence, primary screen (AID 1100); details: small-molecule microarray, higher = more signal
[4] = change in splice reporter luminescence, either direction, cell-based, HEK293, spliceosome inhibition project, primary screen (AID 1101); details: HEK293 splicing luciferase reporter, 24 h, higher = more signal, called active from +8 up or from −8 down;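 note: HEK293 cells carrying a splicing-competent luciferase reporter gene; test concentration not given here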
[5] = molecular target: Fibroblast growth factor 10 (Homo sapiens) (UniProt O15520); experiment: compounds binding fibroblast growth factor 10 – biochemical, small-molecule microarray, 635 nm fluorescence, primary screen (AID 1102); details: FGF10 binding, fluorescence 635 nm, higher = more signal
[6] = system: glycogen synthase kinase-3 (GSK3A per assay name; protocol says GSK3B); experiment: compounds binding glycogen synthase kinase-3 – biochemical, small-molecule microarray, 635 nm fluorescence, GSK3A, primary screen (AID 1103); details: fluorescence 635 nm, higher = more signal; note: the record names both GSK3A and GSK3B
[7] = molecular target: Epidermal growth factor receptor (Homo sapiens) (UniProt P00533); experiment: compounds binding epidermal growth factor receptor – biochemical, small-molecule microarray, 635 nm fluorescence, primary screen (AID 1104); details: EGFR binding, higher = more signal;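 note: score merges 667 nm emission intensity with spot signal to noise over triplicate slides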
[8] = molecular target: Follistatin-related protein 3 (Homo sapiens) (UniProt O95633); experiment: compounds binding follistatin-related protein 3 – biochemical, small-molecule microarray, 635 nm fluorescence, primary screen (AID 1105); details: FSTL3 binding, higher = more signal;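 note: score merges emission near 667 nm and signal to noise per printed spot across three slides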
[9] = molecular target: Dickkopf-related protein 1 (Homo sapiens) (UniProt O94907); experiment: small molecules binding DKK1 protein – biochemical, small-molecule microarray, 635 nm fluorescence scan, primary screen (AID 1106); details: higher = more signal;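 note: score merges emission near 667 nm with signal to noise over three replicate slides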
[10] = system: Inhibin beta A chain (activin A); experiment: small molecules binding activin A – biochemical, small-molecule microarray, 635 nm fluorescence scan, primary screen (AID 1107); details: INHBA, higher = more signal;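 note: mouse activin A protein probed at 4.33 µg/mL on printed slides; score merges bound-protein fluorescence near 667 nm with spot signal-to-noise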
[11] = system: Human papillomavirus type 1a protein E7 (residues 44-93); experiment: small molecules binding HPV E7 44-93 – biochemical, small-molecule microarray, residues 44-93, 635 nm fluorescence, primary screen (AID 1108); details: fluorescence 635 nm, higher = more signal;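 note: E7 fragment applied at 1 µg/mL in TBST for 1 h at 4 C; score combines spot fluorescence with its signal to noise ratio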
[12] = hepatitis C replication reporter changes, two-sided – Huh7 cells, luciferase reporter, HCV replication inhibitor project, primary screen (AID 1109); details: Huh7 HCV replicon luciferase reporter, 48 h; higher = more signal;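 note: huh7 hepatoma cells harbouring a luciferase neomycin HCV replicon reporter; luciferase luminescence as measure of HCV replicon replication; test concentration not given here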
[13] = molecular target: Left-right determination factor 2 (Homo sapiens) (UniProt O00292); experiment: small molecules binding LEFTY2 protein – biochemical, small-molecule microarray, 635 nm fluorescence scan, primary screen (AID 1110); details: higher = more signal
[14] = molecular target: Calmodulin-1 (Homo sapiens) (UniProt P0DP23); experiment: small molecules binding calmodulin-1 with EGTA – biochemical, small-molecule microarray, Cy5-labelled CALM1, profiling panel (AID 1111); details: Cy5-CALM1 binding fluorescence, higher = more signal;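 note: labelled calmodulin applied in Tris saline Tween buffer holding calcium plus EGTA and DTT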
[15] = molecular target: Calmodulin-1 (Homo sapiens) (UniProt P0DP23); experiment: small molecules binding Ca-loaded calmodulin-1 – biochemical, small-molecule microarray, Cy5-labelled CALM1, plus calcium, artefact control for SMM control-protein annotation, profiling panel (AID 1112); details: Cy5-CALM1 binding fluorescence, higher = more signal;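 note: score merges spot fluorescence with signal to noise from triplicate slides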
[16] = probe aWnt5a binding to arrayed compounds – biochemical, biotinylated probe, 635/667 nm fluorescence, primary screen (AID 1113); details: small-molecule microarray, higher = more signal;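 note: score merges 667 nm fluorescence intensity with signal-to-noise per printed feature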
[17] = probe aShh binding to arrayed compounds – biochemical, biotinylated probe, 635/667 nm fluorescence, primary screen (AID 1114); details: small-molecule microarray, higher = more signal;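 note: probe is biotin-labelled aShh protein from a stem cell growth factor screen; measures binding of labelled protein to compounds printed on the slide; score merges feature fluorescence at 667 nm with signal-to-noise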
[18] = probe aNog binding to arrayed compounds – biochemical, biotinylated probe, 635/667 nm fluorescence, primary screen (AID 1115); details: small-molecule microarray, higher = more signal;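 note: probe is biotinylated aNog protein used at 0.15 µg/mL for 1 h at 4 C; z-score combines 667 nm fluorescence of each spot with its signal to noise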
[19] = molecular target: Torsin-1A-interacting protein 1 (Homo sapiens) (UniProt Q5JTV8); experiment: compound microarray binding of lysate hLAP1 – cell lysate, small-molecule microarray, COS7 lysate, 635/667 nm fluorescence, primary screen (AID 1116); details: 635 nm fluorescence, higher = more signal
[20] = molecular target: Alpha-bungarotoxin (Bungarus multicinctus) (UniProt P60615); experiment: compounds binding labelled alpha-BTX control protein – biochemical, small-molecule microarray, Alexa647 label, 635/667 nm fluorescence, artefact control for SMM control protein annotation, profiling panel (AID 1117); details: alpha-BTX-A647 binding fluorescence, higher = more signal
Alpha-bungarotoxin (Bungarus multicinctus), sequence (P60615 whole entry, looked up): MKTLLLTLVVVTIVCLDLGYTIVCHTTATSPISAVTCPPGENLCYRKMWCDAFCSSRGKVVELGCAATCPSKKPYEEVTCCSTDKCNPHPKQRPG

Epidermal growth factor receptor (Homo sapiens), sequence (P00533 whole entry, looked up): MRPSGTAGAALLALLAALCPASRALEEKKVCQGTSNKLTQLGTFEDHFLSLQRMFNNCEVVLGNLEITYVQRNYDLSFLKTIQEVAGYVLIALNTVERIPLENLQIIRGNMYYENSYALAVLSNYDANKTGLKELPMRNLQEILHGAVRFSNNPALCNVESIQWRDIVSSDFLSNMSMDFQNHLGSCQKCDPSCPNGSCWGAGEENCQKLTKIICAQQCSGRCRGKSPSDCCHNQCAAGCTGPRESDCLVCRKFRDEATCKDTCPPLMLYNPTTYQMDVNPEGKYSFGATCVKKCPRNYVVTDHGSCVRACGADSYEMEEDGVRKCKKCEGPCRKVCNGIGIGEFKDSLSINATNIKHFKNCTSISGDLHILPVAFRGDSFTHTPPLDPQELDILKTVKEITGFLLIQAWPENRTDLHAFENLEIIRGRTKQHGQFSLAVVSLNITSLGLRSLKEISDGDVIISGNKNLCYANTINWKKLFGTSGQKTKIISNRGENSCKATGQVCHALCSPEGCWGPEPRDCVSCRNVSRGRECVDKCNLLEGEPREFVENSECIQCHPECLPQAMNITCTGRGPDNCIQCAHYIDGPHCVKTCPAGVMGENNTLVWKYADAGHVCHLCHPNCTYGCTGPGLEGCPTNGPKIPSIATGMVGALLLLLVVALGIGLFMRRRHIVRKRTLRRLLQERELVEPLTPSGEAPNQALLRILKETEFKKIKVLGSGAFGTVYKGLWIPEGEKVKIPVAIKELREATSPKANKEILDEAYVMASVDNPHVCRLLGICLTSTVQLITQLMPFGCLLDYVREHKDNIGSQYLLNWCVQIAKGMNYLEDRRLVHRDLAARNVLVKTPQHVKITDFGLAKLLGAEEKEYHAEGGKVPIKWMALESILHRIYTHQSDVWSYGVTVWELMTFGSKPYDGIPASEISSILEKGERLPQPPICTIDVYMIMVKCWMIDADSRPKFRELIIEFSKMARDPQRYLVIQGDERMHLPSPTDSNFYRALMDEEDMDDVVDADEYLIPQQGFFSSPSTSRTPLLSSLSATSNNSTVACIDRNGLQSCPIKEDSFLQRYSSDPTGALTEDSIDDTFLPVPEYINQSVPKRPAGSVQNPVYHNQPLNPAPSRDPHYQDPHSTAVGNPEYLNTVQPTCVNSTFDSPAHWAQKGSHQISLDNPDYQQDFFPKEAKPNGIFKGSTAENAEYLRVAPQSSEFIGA
Fibroblast growth factor 10 (Homo sapiens), sequence (O15520 whole entry, looked up): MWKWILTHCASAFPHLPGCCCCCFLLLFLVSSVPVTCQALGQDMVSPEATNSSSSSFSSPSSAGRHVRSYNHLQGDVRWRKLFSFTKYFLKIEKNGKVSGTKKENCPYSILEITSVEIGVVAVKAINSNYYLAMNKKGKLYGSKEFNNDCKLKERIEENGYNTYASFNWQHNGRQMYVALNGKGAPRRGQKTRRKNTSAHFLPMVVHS
Torsin-1A-interacting protein 1 (Homo sapiens), sequence (Q5JTV8 whole entry, looked up): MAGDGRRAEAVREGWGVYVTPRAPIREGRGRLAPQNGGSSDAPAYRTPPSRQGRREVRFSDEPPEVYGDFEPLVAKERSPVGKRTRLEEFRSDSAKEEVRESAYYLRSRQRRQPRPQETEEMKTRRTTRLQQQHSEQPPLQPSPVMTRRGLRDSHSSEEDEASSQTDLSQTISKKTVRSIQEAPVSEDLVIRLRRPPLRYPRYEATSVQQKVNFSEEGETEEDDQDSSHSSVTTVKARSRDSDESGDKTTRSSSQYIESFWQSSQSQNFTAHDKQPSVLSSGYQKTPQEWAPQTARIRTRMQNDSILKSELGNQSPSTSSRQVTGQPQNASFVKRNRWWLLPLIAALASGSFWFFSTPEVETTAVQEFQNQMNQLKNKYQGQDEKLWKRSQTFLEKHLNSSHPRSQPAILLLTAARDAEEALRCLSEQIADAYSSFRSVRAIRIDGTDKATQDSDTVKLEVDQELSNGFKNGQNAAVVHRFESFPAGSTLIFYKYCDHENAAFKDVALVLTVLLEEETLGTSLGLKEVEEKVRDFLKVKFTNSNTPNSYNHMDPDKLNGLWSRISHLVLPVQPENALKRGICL
Follistatin-related protein 3 (Homo sapiens), sequence (O95633 whole entry, looked up): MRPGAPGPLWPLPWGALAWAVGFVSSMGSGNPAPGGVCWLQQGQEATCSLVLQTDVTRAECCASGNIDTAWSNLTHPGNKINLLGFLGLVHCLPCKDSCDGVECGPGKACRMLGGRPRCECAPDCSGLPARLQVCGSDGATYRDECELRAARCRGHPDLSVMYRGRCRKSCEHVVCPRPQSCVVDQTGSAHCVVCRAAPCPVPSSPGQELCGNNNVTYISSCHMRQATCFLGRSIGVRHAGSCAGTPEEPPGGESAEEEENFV
Dickkopf-related protein 1 (Homo sapiens), sequence (O94907 whole entry, looked up): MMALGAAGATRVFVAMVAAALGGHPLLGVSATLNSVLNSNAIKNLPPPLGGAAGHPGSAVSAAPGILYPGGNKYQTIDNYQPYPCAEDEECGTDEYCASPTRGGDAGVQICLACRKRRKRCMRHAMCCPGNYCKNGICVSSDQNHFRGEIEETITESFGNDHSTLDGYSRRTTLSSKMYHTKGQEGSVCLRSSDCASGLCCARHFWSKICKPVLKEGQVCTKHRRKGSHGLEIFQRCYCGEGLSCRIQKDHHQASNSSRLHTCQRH
Left-right determination factor 2 (Homo sapiens), sequence (O00292 whole entry, looked up): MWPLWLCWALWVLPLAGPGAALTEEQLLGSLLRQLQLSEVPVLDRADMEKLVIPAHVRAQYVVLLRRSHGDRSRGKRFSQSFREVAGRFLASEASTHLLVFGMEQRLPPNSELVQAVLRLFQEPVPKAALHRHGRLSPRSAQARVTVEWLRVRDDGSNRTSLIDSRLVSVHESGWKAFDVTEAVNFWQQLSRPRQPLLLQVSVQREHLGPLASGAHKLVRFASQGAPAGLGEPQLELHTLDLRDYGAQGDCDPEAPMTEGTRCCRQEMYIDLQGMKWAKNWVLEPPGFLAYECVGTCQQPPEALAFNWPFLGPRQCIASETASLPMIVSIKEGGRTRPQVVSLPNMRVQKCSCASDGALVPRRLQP

SMILES	composite z-score [1]	composite z-score [2]	composite z-score [3]	z-score [4]	composite z-score [5]	composite z-score [6]	composite z-score [7]	composite z-score [8]	composite z-score [9]	composite z-score [10]	composite z-score [11]	z-score [12]	composite z-score [13]	composite z-score [14]	composite z-score [15]	composite z-score [16]	composite z-score [17]	composite z-score [18]	composite z-score [19]	composite z-score [20]
CC[C@@H](c1ccccc1)n1c(=O)n2n(c1=O)[C@H]1[C@H](O)[C@@H]3O[C@@H]3C(=NOC[C@@H](O)COCc3ccco3)[C@H]1CC2	1.27	-0.455	-0.773	3.16 (inactive)	0.145	-0.693	-0.264	-0.378	0.239	1.09	-0.629	-2.55	0.0632	-1.26	-1.51	-0.145	-0.276	0.618	-0.298	-0.201
CO[C@H]1COC(=O)CC=C[C@H](C)[C@@H](OC)COC(=O)[C@@H](C)COC(=O)CC=C[C@@H]1C	0.567	-0.909	-1.66	0.337 (inactive)	0.902	0.709	1.32	1.47	1.3	1.79	-0.544	-1.09	1.16	-2.12	-2.84	-0.1	-0.0769	-0.339	0.34	-1.47
CCOC(=O)[C@H](CC(C)C)NC(=O)CCC1CC(OC(=O)NCc2cccc3ccccc23)CC2(CCCC(COC(=O)NCCOC)O2)O1 (stereo not given in full)	0.546	-0.164	-0.401	-1.8 (inactive)	0.799	1.3	0.412	1.17	0.358	-0.0748	1.34	0.339	0.629	-0.24	-0.418	-0.116	-0.128	-0.0653	0.481	0.0702
CC(C)(C)N1C(=O)[C@H]2[C@H]3[C@H](O)[C@H](O)CC(=O)[C@@H]3CC[C@H]2C1=O	0.369	-0.227	-0.658	0.343 (inactive)	0.639	0.239	0.479	0.265	0.711	0.156	0.3	0.6	0.709	-0.339	-0.518	-0.0125	0.0121	-0.108	0.804	0.106
CO[C@@H]1COC(=O)[C@@H]2CCCN2C(=O)[C@@H](C)COC(=O)CC=C[C@H]1C	0.13	-0.552	-0.522	-0.203 (inactive)	0.959	1.28	0.598	0.993	1.12	-0.282	1.04	-0.913	0.861	-0.149	-0.439	-0.147	0.284	0.0453	0.378	0.234
C=CC[C@@H]1C=C[C@H](ON=C2[C@H]3CCn4c(=O)n(-c5ccccc5)c(=O)n4[C@H]3[C@H](O)[C@@H]3O[C@H]23)[C@@H](CO)O1	0.482	-0.378	-0.548	0.492 (inactive)	0.51	-0.596	0.55	0.485	0.536	0.376	-0.268	-3.56	0.402	0.991	-0.0461	-0.147	-0.0752	-0.534	0.16	0.744
